# Rows were chosen to be rich in hits. Some 4.2% of all compounds tested hit in one or more screens of this group.
# PrPC TRFRET: cell surface PrPC inhibition, primary TR-FRET screen | P04156 | TR-FRET read-out | inhibition, % at 13.8 µM | 370,000 compounds, 0.43% hits; in the data active means inhibition above about 24%; further: 0% = median of the test wells and 100% = reference compound wells
# GDH-TPI counter-1: inhibits GDH-TPI coupling enzymes, artifact for Mtb FBA screen. inhibition, % at 4.8 µM. 360,000 compounds, 1.2% hits. GDH-TPI coupled enzyme counterscreen, NADH absorbance; in the data active means inhibition above about 30%;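 further: 0% = DMSO wells and 100% = wells lacking the enzyme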
# RecA intein inh: blocks M. tuberculosis RecA intein splicing; P9WHJ3; inhibition, % (no concentration beside the values); 290,000 compounds, 0.75% hits; cell-free RecA intein splicing, fluorescence; AID 2221; in the data active means inhibition above about 30%;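 further: 0% = vehicle wells and 100% = reference inhibitor control wells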
# FBA Mtb inh: inhibits M. tuberculosis FBA enzyme; P9WQA3; purified M. tuberculosis FBA, fluorescence read-out; inhibition, % at 1 µM; 360,000 compounds, 2.3% hits;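 further: 0% = vehicle and 100% = reference inhibitor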
# Target sequence (P9WQA3 whole entry, looked up): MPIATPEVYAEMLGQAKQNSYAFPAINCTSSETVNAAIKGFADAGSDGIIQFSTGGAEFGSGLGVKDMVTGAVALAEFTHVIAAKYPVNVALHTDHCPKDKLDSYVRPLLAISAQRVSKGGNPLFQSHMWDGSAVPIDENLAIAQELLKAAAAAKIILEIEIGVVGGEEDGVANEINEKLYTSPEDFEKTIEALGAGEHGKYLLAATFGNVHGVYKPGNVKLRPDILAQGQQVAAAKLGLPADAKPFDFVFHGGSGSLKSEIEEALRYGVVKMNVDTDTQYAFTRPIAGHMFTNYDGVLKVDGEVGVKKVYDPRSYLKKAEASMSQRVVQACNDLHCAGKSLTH
# BJeLR lethal: BJeLR cell viability loss; BJeLR (HRASV12) viability, CellTiter-Glo ATP luminescence, 48 h; inhibition, % (test concentration not listed); 300,000 compounds, 0.17% hits; AID 1554; in the data active means inhibition above about 50%
# Mtb FBA inh conf: confirmation of M. tuberculosis fructose-bisphosphate aldolase inhibitors. shares compounds with FBA Mtb inh. purified M. tuberculosis FBA, fluorescence read-out. inhibition, % at 1 µM. 5,600 compounds, 78% hits. AID 651616;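 further: 0% = vehicle wells and 100% = reference inhibitor wells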
# GDH-TPI counter-2: inhibits GDH-TPI coupling enzymes, flagging Mtb FBA hits; shares compounds with FBA Mtb inh; GDH-TPI coupled enzyme counterscreen, fluorescence; inhibition, % at 1 µM; 5,600 compounds, 81% hits; AID 652141; in the data active means inhibition above about 10%
# GDH-TPI DR: GDH-TPI dose response counter-screen for Mtb FBA; GDH-TPI coupled enzyme assay, fluorescence, artifact counterscreen; 170 compounds, 79% hits; IC50, µM; shares compounds with FBA Mtb inh; call rule not given here
# An asterisk follows results filed as active; . = no result shown; + = active, no number. Unless noted, no stated cut-off is given here; in the data, active means inhibition above about 27%; inactive means the rest.
SMILES,PrPC TRFRET,GDH-TPI counter-1,RecA intein inh,FBA Mtb inh,BJeLR lethal,Mtb FBA inh conf,GDH-TPI counter-2,others
COc1cccc(-c2cc3nc(-c4ccccc4)cc(N4CCC5(CC4)OCCO5)n3n2)c1,-5.0,2.8,-2.3,64.6*,14.9,1.4,-4.0,
CC(C)[C@H](NC(=O)OC(C)(C)C)c1cc(C(=O)NCCc2c[nH]c3ccccc23)c(N)s1,4.6,.,.,.,.,.,.,
Cc1ccc(S(=O)(=O)N2O[C@@H](c3ccccc3)C[C@H]2CON2C(C)(C)CCCC2(C)C)cc1,6.3,.,.,.,.,.,.,
COc1ccc(CN(CC#Cc2ccccc2)Cc2ccccc2)c(OC)c1,-0.6,.,.,.,.,.,.,
CCN1CCN(c2oc(-c3ccc(OC)cc3)nc2C#N)CC1,-4.1,25.9,-2.9,32.3*,5.7,143.0*,119.2*,
O=C(CSc1cn[nH]n1)Nc1ccc(O)c(C(=O)O)c1,2.9,-7.4,-0.2,30.9*,2.8,2.3,2.4,
C[C@H]1CN([C@@H](C)CO)C(=O)c2cc(/C=C/c3ccccc3)cnc2O[C@H]1CN(C)C(=O)c1cccc(F)c1,-6.9,3.3,.,64.4*,.,66.1*,57.9*,
CN(C)CCNc1c2c(c(C#N)c3nc4ccccc4n13)CCCC2,2.9,-7.0,-117.9,-9.6,-12.2,.,.,
COc1ccc(/C=C(\C#N)C(=O)OCC(=O)Nc2ccc(-c3nc4ccc(C)cc4s3)cc2)cc1,1.5,-3.1,-0.5,31.4*,-8.6,118.9*,89.7*,
O=C(NCCO)C1(C(=O)C2CC2)CC(c2ccccc2C(F)(F)F)=NO1 (stereo unspecified),-1.0,.,.,.,.,.,.,
FC(F)(F)c1ccccc1Cn1ccc2ccc(-c3ccc4ccn(Cc5ccccc5C(F)(F)F)c4c3)cc21,12.4,.,.,.,.,.,.,
CC(C)Nc1ccc(Nc2ccnc3cc4ccccc4cc23)cc1,-3.5,-1.3,3.0,-1.5,44.4,.,.,
CN1Cc2c(N3CCOCC3)nc3sc(C(=O)c4ccccc4)c(N)c3c2CC1(C)C,-11.7,7.2,-2.8,-0.7,2.7,.,.,
CCOc1ccccc1N(C(=O)c1snc(C(N)=O)c1N)C(C(=O)NCc1ccccc1)c1ccc(O)cc1 (stereo unspecified),-21.3,9.6,-2.3,6.8,-7.3,.,.,
Cc1ccc(NS(=O)(=O)c2cc(-c3cc(C)no3)ccc2C(C)C)nc1,-2.5,-6.9,-3.0,37.3*,6.9,29.1*,24.0*,
COc1ccc(C#Cc2ccc3c(=O)c4ccccc4n(C)c3c2)cc1,.,.,-7.0,.,-13.6,.,.,
COC(=O)C[C@H]1CC[C@H]2[C@H](COc3ccc(NC(=O)C4CCOCC4)cc3C(=O)N2C)O1,-0.3,.,.,.,.,.,.,
O=C(C1CCN(S(=O)(=O)c2ccc3[nH]c(=O)oc3c2)CC1)N1CCCC1,6.1,.,.,.,.,.,.,
CCOc1ncccc1C(=O)OCC(=O)Nc1ccc(-c2nc3ccc(C)cc3s2)cc1,4.4,14.0,0.4,34.1*,-2.0,33.0*,22.5*,
CC1CCN(c2oc(-c3ccc(F)cc3)nc2C#N)CC1,10.7,9.5,4.2,97.4*,-3.8,-1.1,-2.2,
COC(=O)c1ccc(C(=O)OC)c(NC(=O)C2CC2)c1,-2.1,10.1,2.9,5.7,1.5,.,.,
CCOC(=O)[C@]12CCCC=C1N(Cc1ccc(OC)cc1)C(=O)[C@@H]2CC(=O)N1CCCC1,4.1,.,.,.,.,.,.,
Cc1c(O)ccc2c(CC(=O)N[C@@H](Cc3c[nH]c4ccccc34)C(=O)O)cc(=O)oc12,1.5,8.6,1.2,37.8*,4.0,89.4*,61.7*,
O=C(N/N=C/C=C/c1ccccc1)c1ccccn1,-9.5,35.3*,-2.7,64.6*,8.5,180.1*,173.9*,
Cc1ccc(CN2CCCCC(NC(=O)c3ccccc3C)C2=O)cc1 (stereo unspecified),0.4,.,.,.,.,.,.,
SMILES,PrPC TRFRET,GDH-TPI counter-1,RecA intein inh,FBA Mtb inh,BJeLR lethal,Mtb FBA inh conf,GDH-TPI counter-2,others
COc1cccc(-c2cc3nc(-c4ccccc4)cc(N4CCN(C(=O)c5ccoc5)CC4)n3n2)c1,5.5,-2.8,.,62.0*,.,151.3*,102.0*,
CCC(C)CNC(=O)CSc1nnc(-c2cccnc2)n1C1CCCCC1 (stereo unspecified),-1.0,.,.,.,.,.,.,
Cc1cc(C(=O)N/N=C/c2ccc3c(c2)OCO3)c(C)o1,5.1,18.7,-1.3,-0.3,8.0,.,.,
OCCCNc1ncnc2sc3c(c12)CCN(Cc1ccccc1)C3,-16.6,10.9,-17.7,71.8*,15.5,76.2*,61.9*,
COCc1cc(=O)n2[nH]c(-c3ccco3)cc2n1,-6.1,6.1,3.9,33.6*,-5.5,9.8,3.9,
C/C=C(\C)C(=O)O[C@H](c1cc2ccc(=O)oc2cc1OC)[C@@H](O)C(C)(C)O,-1.6,18.1,.,39.7*,.,90.1*,57.8*,
COc1ccc(N=C(N)NC(=O)OCc2ccccc2)cc1,-2.5,.,.,.,.,.,.,
Cc1cc(=O)oc2cc(NC(=O)CN3C(=O)NC(C)(c4ccccc4)C3=O)ccc12 (stereo unspecified),-5.0,11.4,-3.3,61.1*,9.4,136.9*,103.0*,
CN(Cc1ccc(F)cc1)C(=O)c1cccc2c1C(=O)N(Cc1cccnc1)C2,-3.1,.,.,.,.,.,.,
O=C(NC(=S)Nc1ccc(CN2CCOCC2)cc1)c1ccc([N+](=O)[O-])cc1,-25.7,2.1,0.9,32.8*,5.1,4.8,-4.0,
COC(=O)C1(C)Nc2ccccc2C(=O)N1c1ccccc1OC (stereo unspecified),-4.6,8.9,0.8,28.9*,-8.6,85.8*,55.8*,
COc1cccc(C2Nc3ccccc3C(=O)N2Cc2ccccc2)c1 (stereo unspecified),-5.9,-0.8,5.6,60.8*,-3.5,23.9,18.0*,
CCOC(=O)C1CCN(C(=O)c2cc3c(s2)-c2ccccc2OC3)CC1,15.8,25.7,0.4,85.4*,-7.1,3.1,-3.2,
CCOC(=O)N(C)[C@H]1C[C@H]2c3[nH]c4ccccc4c3CCN2C(=O)[C@H]1[C@H](C)O,-7.5,.,.,.,.,.,.,
Cc1cc(C)c(N)c(C(=O)O)c1,6.5,-8.6,-1.1,47.6*,9.2,+,+,
Cc1cc(OCC(=O)N2CCC(O)CC2)c2c(C)cc(=O)oc2c1,.,3.9,-2.4,99.9*,7.3,141.9*,104.7*,
Cc1ccc(Cn2cc(COC(=O)N3CCCC3)nn2)cc1,-2.8,.,.,.,.,.,.,
CC(=O)Nc1ccc2c(CSc3nncs3)cc(=O)oc2c1,-17.2,6.3,-0.6,17.2,25.7,.,.,
Cn1c2ccccc2c(=O)c2c(=O)n(C3CCCCC3)c(-c3ccco3)nc21,8.5,17.0,-1.0,0.8,-4.3,.,.,
COC(=O)[C@]12C[C@H](CC(=O)NCc3ccccc3)C(=O)N(Cc3ccco3)C1=C[C@H](COCc1ccccc1)O[C@@H]2C,-3.0,.,.,.,.,.,.,

# Source: PubChem BioAssay
